Screening results (PubChem)
MPTP inh – permeability transition pore inhibition. isolated mouse mitochondria, Ca2+ swelling absorbance, 30 min. hit rate 1.4% among 360,000. inhibition, % at 10 µM. AID 602449;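 active = inhibition of 50% or more, scaled per plate between neutral and stimulator controls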
HSP90 refold inh – inhibitors of HSP90 luciferase refolding in rabbit reticulocyte lysate; hit rate 0.91% among 290,000; luciferase refolding luminescence, 3 h; inhibition, % at 5.6 µM;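 active = inhibition above the screen-wide mean plus 3 SD, computed separately per campaign, cut at about 16% in these data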;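 note: inhibitors lower the luminescence because luciferase stays unfolded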
dFosB activator – activators of mouse delta FosB homodimer; P13346; purified delta FosB, TAMRA-CDK5 oligo fluorescence polarization; percent of positive-control signal above neutral wells; activation, % at 25 µM; AID 493131; hit rate 0.99% among 340,000;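 active = mean activation above about 17%, with every replicate also reaching it, limit read from the data, passing the limit was not always enough; inconclusive = only one of the two conditions met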
Platelet DG rel – modulates dense granule release in human platelets | inhibition, %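 (compounds screened at 7.5 µM in platelet-rich plasma)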 | human platelet-rich plasma, SFLLRN dense granule ATP release, luminescence | AID 1663 | hit rate 0.22% among 300,000;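 active = mean replicate score, as percent of positive control, at or above 50; inconclusive = mean below 50 but at least one replicate at or above 50; inactive = mean and every replicate below 50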
HSF1 inh – HSF1 inhibition | NIH3T3-HGL HSE-luciferase, MG132-induced, luminescence 8 h; hits give low values | activity change, negative = inhibition, % at 7.5 µM (by protocol) | hit rate 0.77% among 300,000 | AID 2098;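 active = more than half of replicate wells show activity change below -50%, luminescence cut by over half; inconclusive = some wells, but at most half, below -50%; inactive = no replicate well below -50%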;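 note: luciferase reports HSF-1 transcriptional activity via heat shock element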
HSF1 activator – increases HSF-1 driven luciferase reporter signal | activation, % at 9 µM | NIH3T3-HGL HSF-1 luciferase reporter, MG132, 8 h; 100% = twice DMSO control signal | hit rate 1.7% among 300,000;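 active = mean replicate activation of at least 50% with a set share of replicates each reaching 50%; inconclusive = only one of those two conditions met; inactive = mean below 50% and too few replicates reaching it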
HSP90 inh confirm – confirmation of HSP90 inhibitors; inhibition, % at 5.9 µM; shares compounds with HSP90 refold inh; hit rate 64% among 2,300; rabbit reticulocyte lysate, luciferase refolding luminescence, 3 h; AID 1846; in the data active = inhibition above about 18%
luciferase ctr – blocks native firefly luciferase in HSP90 counter-screen; shares compounds with HSP90 refold inh; purified native firefly luciferase, luminescence; inhibition, % at 5.9 µM; hit rate 48% among 2,300; AID 1847;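 active = inhibition above the mean inhibition of all tested sample wells plus 3 SD, cut at about 10% in these data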
Target sequence (P08659 whole entry, looked up): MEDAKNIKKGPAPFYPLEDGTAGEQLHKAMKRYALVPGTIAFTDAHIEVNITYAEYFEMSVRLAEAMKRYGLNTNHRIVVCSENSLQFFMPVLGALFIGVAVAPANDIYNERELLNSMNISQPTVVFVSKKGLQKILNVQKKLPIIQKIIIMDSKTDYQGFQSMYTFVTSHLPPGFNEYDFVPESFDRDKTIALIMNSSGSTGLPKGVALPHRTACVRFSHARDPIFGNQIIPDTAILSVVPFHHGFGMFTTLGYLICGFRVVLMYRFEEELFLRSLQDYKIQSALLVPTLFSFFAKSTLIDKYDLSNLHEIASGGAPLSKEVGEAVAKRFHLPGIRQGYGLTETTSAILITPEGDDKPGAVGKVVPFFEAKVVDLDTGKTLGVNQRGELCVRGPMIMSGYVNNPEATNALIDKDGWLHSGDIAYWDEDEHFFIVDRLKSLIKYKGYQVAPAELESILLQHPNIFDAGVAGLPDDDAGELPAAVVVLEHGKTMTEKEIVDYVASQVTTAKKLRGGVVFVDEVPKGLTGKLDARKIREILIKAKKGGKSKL
Each line names hits and unclear results; the compound was inactive in the other large screens (follow-up assays come after a bar, where shown). Rows were chosen to be rich in hits. Some 4.9% of all compounds tested hit in one or more screens of this group.

N/C(=N\OC(=O)c1ccccc1)c1ccccn1	HSP90 refold inh 58, HSF1 inh -65 | HSP90 inh confirm 38 | luciferase ctr 87
COc1ccc(C(=O)/C=C/c2ccccc2F)c(OC(=O)c2ccc([N+](=O)[O-])cc2)c1	HSP90 refold inh 18 | HSP90 inh confirm 37 | luciferase ctr inactive
CCOP(=O)(OCC)C(NC(=O)Nc1ccc(Cl)cc1)c1ccccc1 (configuration not stated)	none
CC(C)c1ccc(N(CC(=O)NCc2cccnc2)S(=O)(=O)c2ccccc2)cc1	HSP90 refold inh 27 | HSP90 inh confirm inactive | luciferase ctr inactive
N#Cc1cc[n+](CC(=O)c2ccc(NC(=O)c3ccccc3)cc2)cc1	HSP90 refold inh 21.5 | HSP90 inh confirm inactive | luciferase ctr inactive
Cn1c2c(c(=O)n(C)c1=O)C(C(F)(F)F)(C(F)(F)F)N=C(c1ccccc1Cl)N2	none
Cc1nc(C)n(CCNC(=O)c2ccco2)n1	HSP90 refold inh 36 | HSP90 inh confirm inactive | luciferase ctr inactive
O=C(Nc1ccccc1Cl)Nc1ccccc1Cl	none
c1ccc(Nc2ccccn2)nc1	HSP90 refold inh 25 (no result: HSF1 inh, HSF1 activator) | HSP90 inh confirm inactive | luciferase ctr inactive
Cc1oc(-c2ccc3c(c2)OCCO3)cc1C(=O)NC(Cc1ccccc1)C(=O)O (configuration not stated)	HSP90 refold inh 39 | HSP90 inh confirm 65 | luciferase ctr 18
CC[C@@H](C)[C@H](CN[C@H](CNC)C(C)C)NC[C@@H](C)c1ccc(CC(C)C)cc1	none
O=c1oc2cc(Oc3ccc(C(F)(F)F)cc3[N+](=O)[O-])ccc2c2c1CCC2	none
COC(=O)c1sccc1NC(=O)/C=C\c1ccc(Cl)cc1Cl	none (no result: Platelet DG rel, HSF1 inh, HSF1 activator)
Cc1nc(-c2noc(-c3cccc(Cl)c3)n2)c(C(F)(F)F)o1	HSP90 refold inh 21.4 | HSP90 inh confirm inactive | luciferase ctr inactive
CCOc1ccccc1-n1c(SCC(=O)Nc2ccccc2C(=O)O)nc2ccccc2c1=O	HSP90 refold inh 50, HSF1 inh -74 | HSP90 inh confirm 56 | luciferase ctr 37
Cc1cn([C@H]2C[C@H](O)[C@@H](CCC(=O)NCC(c3ccccc3)c3ccccc3)O2)c(=O)[nH]c1=O	none (no result: HSP90 refold inh, dFosB activator, Platelet DG rel, HSF1 inh, HSF1 activator)
COC1OC(CO)C(N=C(C)C)C1O (configuration not stated)	none (no result: HSP90 refold inh, Platelet DG rel, HSF1 inh, HSF1 activator)
COc1ccc(-n2nc3c(c2NC(=O)COc2ccccc2OC)CS(=O)(=O)C3)cc1	none (no result: HSP90 refold inh, dFosB activator, Platelet DG rel, HSF1 inh, HSF1 activator)
COCCn1c(C)cc(C2=NNC(=Nc3ccccc3)SC2)c1C	HSP90 refold inh 50.9 | HSP90 inh confirm 38.7 | luciferase ctr 32.9
COc1ccc2[nH]c(O)c(N=NC(=O)Cc3cccs3)c2c1	HSP90 refold inh 22.6 | HSP90 inh confirm inactive | luciferase ctr inactive
C=CCSc1nc2c(sc3nc(C)cc(C)c32)c(=O)[nH]1	none
CC1=CN2C(=N)/C(=C/c3ccc(Sc4ccc(C)cc4)o3)C(=O)N=C2S1	none
CC(=O)c1c(C)[nH]c(C(=O)Nc2cc(C)cc(C)c2)c1C	none
CC1CCC/C(=C\Nc2ccc(C(=O)O)cc2)C1=O (configuration not stated)	HSP90 refold inh 37 | HSP90 inh confirm 61 | luciferase ctr 22
Cc1sc2ncnc(N3CCN(Cc4ccccc4)CC3)c2c1-c1ccccc1	none
CCCC(C)NC(=O)Cc1ccc(Br)cc1 (configuration not stated)	none
Cc1cc(C)cc(NC(=O)C2CCN(S(=O)(=O)c3ccc4c(c3)NC(=O)C(C)S4)CC2)c1 (configuration not stated)	none
CCCOC1CCCN(C(=O)c2ccc3oc(C(C)C)nc3c2)C1 (configuration not stated)	none
COc1ccc(CNC(=S)Nc2ccc(OC)cc2)cc1	none
c1ccc2c(c1)oc1c(Nc3ccc4c(c3)OCO4)ncnc12	none
Cn1c(=O)[nH]c(=O)c2c1nc(Br)n2CC(O)COCc1ccccc1 (configuration not stated)	HSP90 refold inh 17 | HSP90 inh confirm inactive | luciferase ctr inactive
O=[N+]([O-])c1ccc(-c2cn(-c3ccc(Cl)cc3)cn2)cc1	none (no result: HSP90 refold inh, dFosB activator, Platelet DG rel, HSF1 inh, HSF1 activator)
O=[N+]([O-])c1ccc(/C=N/Nc2ccnc3cc(Cl)ccc23)o1	none
CCOc1ccc(C(=O)O/N=C(\N)c2ccccn2)cc1	HSP90 refold inh 82, Platelet DG rel 81, HSF1 inh -80 | HSP90 inh confirm 82 | luciferase ctr 91
CCOC(=O)C1CCCN(CC(=O)Nc2c(C(=O)OC)[nH]c3ccc(C)cc23)C1 (configuration not stated)	none
O=C(O)c1sccc1Oc1ccc(NS(=O)(=O)c2ccc(Cl)cc2)cc1	none
COc1ccccc1C(NC(C)=O)c1cc(Cl)c2cccnc2c1O (configuration not stated)	HSP90 refold inh 24 | HSP90 inh confirm inactive | luciferase ctr inactive
Cc1ccc2nc(-c3ccc(NC(=O)C4CCCO4)cc3)[nH]c2c1 (configuration not stated)	HSP90 refold inh 24 | HSP90 inh confirm 55 | luciferase ctr 35
Cc1ccc(C(=O)O/N=C(\N)c2ccccn2)cc1	HSP90 refold inh 78, Platelet DG rel 104, HSF1 inh -81 | HSP90 inh confirm 86 | luciferase ctr 94
CC1CN(C(=O)c2ccc(COc3ccc4ccccc4c3)o2)CC(C)O1 (configuration not stated)	none
O[C@H]1C[C@H](c2ccccc2)N(CC2CCCCC2)C[C@@H]1n1cc(C2CC2)nn1	none (no result: HSP90 refold inh, dFosB activator, Platelet DG rel, HSF1 inh, HSF1 activator)
COc1ccc(OC)c(NC(=O)c2[nH]c(C)c(C(C)=O)c2C)c1	HSP90 refold inh 27.0 | HSP90 inh confirm inactive | luciferase ctr inactive
Cc1ccc(C)c(NC(=O)CC2Sc3ccccc3NC2=O)c1 (configuration not stated)	none (no result: HSP90 refold inh, Platelet DG rel, HSF1 inh, HSF1 activator)
O=S(=O)(Nc1c(S(=O)(=O)c2ccccc2)c2nc3ccccc3nc2n1C1CCCCC1)c1ccccc1	none
COc1cc(/C=C2/C(=O)N(c3ccc([N+](=O)[O-])cc3)N=C2N2CCOCC2)ccc1O	none
COc1ccc(C(=O)Nc2cccc(/C=C/c3nc4ccccc4c(=O)[nH]3)c2)cc1	HSP90 refold inh 28 | HSP90 inh confirm inactive | luciferase ctr inactive
N=C1/C(=C\c2ccc(-c3cccc(C(=O)O)c3)o2)C(=O)N=C2SC=C(c3ccccc3)N12	none
C=CCN1C(=O)/C(=C\c2ccc(Oc3nc(N4CCOCC4)nc(N4CCOCC4)n3)c(OC)c2)SC1=S	HSP90 refold inh 38.8 | HSP90 inh confirm inactive | luciferase ctr inactive
Cc1cc(NC(=O)c2cccc(COc3ccc(Br)cc3)c2)no1	HSP90 refold inh 21.0 | HSP90 inh confirm 64.1 | luciferase ctr 52.6
CCc1ccc2nc(N(CCN(C)C)C(=O)c3ccc4ncsc4c3)sc2c1	HSP90 refold inh 28 | HSP90 inh confirm 23 | luciferase ctr 19
CCOCCCN1CC(=O)N2[C@@H](Cc3c([nH]c4ccccc34)C2(C)C)C1=O	none
Cc1csc(N/N=C/c2ccccn2)n1	HSP90 refold inh 48 | HSP90 inh confirm 53 | luciferase ctr 38
